Source: PubChem BioAssay (National Center for Advancing Translational Sciences (NCATS))
Hits are enriched below; roughly 12% of the tested compounds scored in any of these assays.
Pf growth 48h = Primary qHTS for delayed death inhibitors of the malarial parasite plastid, 48 hour incubation; hit rate 5.9% among 310,000; AID 504832, 2011; P. falciparum luciferase growth in erythrocytes, 48 h; Potency, µM (series often up to 28.7 µM), usual class: inhibitors
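In quantitative HTS format, infected erythrocytes bearing luciferase-reporter parasites were treated for a single generation at 37 C. Luminescence after adding detection reagent served as the growth measure.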
Sm TGR block = qHTS Assay for the Inhibitors of Schistosoma Mansoni Peroxiredoxins; Schistosoma mansoni thioredoxin glutathione reductase (TGR), Q962Y6; purified TGR, DTNB reduction, TNB absorbance 405 nm; Potency, µM (titrated, usually from 114 µM), most hits filed as inhibitors; hit rate 3% among 360,000; further: nearly all actives have a fitted effect of over 60% in size
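First, TGR (20 nM dispensed) and NADPH were mixed with compound. Second, a 15 min room-temperature incubation followed. Third, further NADPH and then DTNB were added to start the reaction. Finally, TNB absorbance was monitored kinetically.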
Pf growth 96h = Primary qHTS for delayed death inhibitors of the malarial parasite plastid, 96 hour incubation. Potency, µM (titrated, usually from 28.7 µM), hits mostly inhibitors. P. falciparum luciferase reporter growth, 96 h. hit rate 6.9% among 320,000
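Two parasite generations (96 h, 37 C, 5% CO2) of compound exposure in infected erythrocytes (0.05% parasitemia, 2% hematocrit). Luciferase-reporter P. falciparum; decreased luminescence indicates inhibited growth, aimed at apicoplast-acting delayed death.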
SARS PLpro yeast-1 = qHTS of Yeast-based Assay for SARS-CoV PLP. S. cerevisiae expressing SARS-CoV PLpro, growth rescue. Potency, µM (highest dose often 32.9 µM), most hits filed as activators. hit rate 0.19% among 330,000; calls by dose curve; further: nearly all actives have a fitted effect of over 55% in size
SARS PLpro yeast-2 = qHTS of Yeast-based Assay for SARS-CoV PLP: Hit Validation. shares compounds with SARS PLpro yeast-1. yeast expressing SARS-CoV PLpro, growth phenotype rescue. calls only. hit rate 19% among 1,000. AID 652038, 2013; call rule not given here
Of the large screens only hits and unclear results are named; the others gave an inactive call (follow-up assays come after a bar, where shown). Unless noted, the call rests on the fitted dose curve; in most records, active means well fitted curve in the direction sought with a large enough effect; inconclusive means small, poorly fitted or top-dose-only effect, or another doubt; inactive means no such curve, though single readings can be large; an effect the other way counts as inactive or inconclusive.

Cc1ccc(C(=O)Nc2nc(-c3ccccc3)c(-c3ccccc3)o2)cc1	Pf growth 96h inconclusive, SARS PLpro yeast-1 10µM | SARS PLpro yeast-2 active
O=C(CCl)Nc1ccc(Oc2cnc3ccccc3n2)cc1	Pf growth 48h 1.7µM, Pf growth 96h 0.74µM, SARS PLpro yeast-1 10µM | SARS PLpro yeast-2 active
CCOC(=O)C(CC)/C(C)=N\NC(=O)c1ccccc1O (stereo not drawn)	SARS PLpro yeast-1 6.3µM | SARS PLpro yeast-2 inactive
Cc1ccc(C)c(/C=N/NC(=S)NCCc2ccccc2)c1	none (no result: Pf growth 48h, SARS PLpro yeast-1) | SARS PLpro yeast-2 inconclusive
O=C(N/N=C/c1cc([N+](=O)[O-])cc([N+](=O)[O-])c1O)/C(=C\c1cccs1)NC(=O)c1ccccc1	SARS PLpro yeast-1 inconclusive | SARS PLpro yeast-2 active
O=C(COC(=O)Cc1ccccc1)Nc1ncc(Cl)cc1Cl	none (no result: Pf growth 48h)
Cc1c(NC(=O)COc2ncnc3c(Cl)cc(Cl)cc23)c(=O)n(-c2ccccc2)n1C	SARS PLpro yeast-1 inconclusive | SARS PLpro yeast-2 inactive
CCOc1ccc(-n2cc(C(=O)Nc3cccc(Cl)c3)c3cc(OC)c(OC)cc3c2=O)cc1	none (no result: Pf growth 48h)
COc1cc(C)c(C)cc1S(=O)(=O)NC1CC(C)(C)NC(C)(C)C1	none
CC1=CC(C)(C)N2C(=O)C3(C(C#N)=C(N)OC4=C3C(=O)CC(C)(C)C4)c3cccc1c32 (stereo not drawn)	none (no result: Pf growth 48h)
CC1(C)Cc2c(c(=S)nc(-c3ccccc3)n2CCOCCO)CO1	none
Cc1cc(/C=N/NC(N)=S)c(C)n1-c1ccc(Cl)cc1	Pf growth 48h inconclusive, SARS PLpro yeast-1 11µM | SARS PLpro yeast-2 inactive
CCN(CC)C(=O)c1cccc(NC(=O)C2=COCCO2)c1	SARS PLpro yeast-1 2.2µM | SARS PLpro yeast-2 inactive
CC(C)CNC(=O)c1cc([N+](=O)[O-])ccc1N1CCOCC1	SARS PLpro yeast-1 inconclusive | SARS PLpro yeast-2 inactive
CCOC(=O)C1=C(COC(=O)/C=C/c2ccco2)NC(=O)NC1C (stereo not drawn)	Sm TGR block inconclusive, SARS PLpro yeast-1 inconclusive | SARS PLpro yeast-2 inactive
COc1ccc(-n2c(=O)c3c(c4cc(OC)ccc4n3C)n(C)c2=O)cc1	none (no result: Pf growth 48h, Pf growth 96h, SARS PLpro yeast-1)
CN(CC(=O)Nc1c(Cl)cccc1Cl)C(=O)c1cc(S(=O)(=O)N(C)C)ccc1N1CCCC1	Pf growth 48h inconclusive, Pf growth 96h inconclusive, SARS PLpro yeast-1 inconclusive | SARS PLpro yeast-2 inactive
Cc1nn(-c2ccccc2)c(C)c1/C=N/NC(=O)CSc1nnc(SCc2ccccc2Cl)s1	Pf growth 96h inconclusive, SARS PLpro yeast-1 inconclusive | SARS PLpro yeast-2 active
CC(C)(C)c1ccc(C(=O)Nc2ccc(N3CCOCC3)cc2)cc1	Pf growth 96h inconclusive (no result: Pf growth 48h)
COc1ccc(-c2noc(CN(C)Cc3ccccc3)n2)cc1	Pf growth 96h inconclusive
Cc1sc2nc(CN(C(=O)NC3CCCCC3)C3CCCC3)[nH]c(=O)c2c1C	Pf growth 48h inconclusive, SARS PLpro yeast-1 3.5µM | SARS PLpro yeast-2 inconclusive
Cc1ccc(C)c(/C=N/NC(=S)NC(C)C)c1	Pf growth 48h inconclusive, Pf growth 96h 13µM, SARS PLpro yeast-1 7.1µM | SARS PLpro yeast-2 inconclusive
CN1CCOC(c2ccccc2)c2ccccc2C1 (stereo not drawn)	Pf growth 96h 10µM, SARS PLpro yeast-1 5µM | SARS PLpro yeast-2 inactive
Cc1ccc(CSc2nnc(CCCCCNC(=O)OC(C)(C)C)o2)cc1	Pf growth 48h inconclusive
CCn1nc(C)c(/C=C/C(=O)Nc2ccc(C)cc2C)c1C	Pf growth 48h inconclusive, Pf growth 96h inconclusive, SARS PLpro yeast-1 inconclusive | SARS PLpro yeast-2 inactive
CC(=O)Nc1ccc2nc3c(=O)[nH]c(=O)[nH]c3nc2c1	none (no result: Pf growth 48h, Pf growth 96h, SARS PLpro yeast-1)
CCc1ccc(OCC(=O)Nc2cc(-c3nc4cc(C)ccc4o3)ccc2C)cc1	none (no result: Pf growth 48h, Pf growth 96h, SARS PLpro yeast-1)
COc1ccc(-c2noc(CC(=O)Nc3cc(OC)ccc3OC)n2)cc1	none (no result: Pf growth 48h, Pf growth 96h, SARS PLpro yeast-1)
CNc1ccccc1C(=O)OCC(=O)c1ccc(F)cc1	none
Cc1cccc(C)c1NC(=O)NN(C(=O)c1ccccc1)C(C)(C)C	SARS PLpro yeast-1 2.5µM | SARS PLpro yeast-2 inactive
CC(C(=O)NCc1ccc2c(c1)OCO2)N1c2cccc3cccc(c23)S1(=O)=O (stereo not drawn)	Pf growth 48h inconclusive, SARS PLpro yeast-1 inconclusive | SARS PLpro yeast-2 active
